From PubChem BioAssay (Tox21) come the findings set out here.

Assay [1] is described as follows: Nuclear factor erythroid 2-related factor 2/antioxidant responsive element (Nrf2/ARE) small molecule agonists: qHTS cell viability counter screen in human keratinocytes (AID 1919968; active = well fitted cell-killing curve with a large enough effect in the repeat runs; also: nearly all actives have a fitted effect of over 55% in size; also: potency is read from the fitted curve at half-maximal effect). The essentials:
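Stably transfected HaCaT (KeratinoSens), 1,500/well. Test agents in DMSO were applied for 23 h, 37 C/5% CO2. CellTiter-Fluor was incubated 1 h before the fluorescence read.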
(qHTS replaces the single test concentration by a dilution series.)

Assay [2] in a line: Nuclear factor erythroid 2-related factor 2/antioxidant responsive element (Nrf2/ARE) small molecule agonists: luciferase reporter gene qHTS assay in human keratinocytes (AID 1919969). Also: nearly all actives have a fitted effect of over 35% in size. Also: potency is read from the fitted curve at half-maximal effect.
The target in assay [3] is Gonadotropin-releasing hormone receptor (Homo sapiens) (UniProt P30968). Nature of the assay: Human gonadotropin-releasing hormone receptor (GnRHR) small molecule agonists, calcium flux assay in GnRHR-HEK293 cells (AID 1920063). Also: nearly all actives have a fitted effect of over 35% in size. The essentials:
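Stable human GnRHR HEK293 line. 18 h plating, then calcium dye for 1 h at 37 C. Agonist-mode compound addition from DMSO stocks; fluorescence monitored 3 min.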
(In general: Calcium flux is commonly read through the fluorescence of an indicator in the cells.)

Assay [4] can be described thus: G protein-coupled receptor (GPCR) small molecule agonists, calcium flux assay: HEK293 wild type cell line counter screen (AID 1920065). The essentials: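 Following 18 h incubation at 37 C/5% CO2, plates got calcium dye for 1 h; compounds, ATP or DMSO were then pinned in and fluorescence followed kinetically (480/540 nm).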
The nature of assay [5]: p53 small molecule agonists, cell-based qHTS assay with human liver microsomes (AID 1963577).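 Also: p53 response element beta-lactamase reporter cells with liver microsomes plus NADPH.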 In outline:
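HLM-supplemented p53RE-bla reporter assay: 16 h compound exposure at 37 C, microsomes and NADPH each 0.5 mg/mL final, read by fluorescence intensity.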

Assay [6] is described as follows: p53 small molecule agonists, cell-based qHTS assay with rat liver microsomes (AID 1963578). The essentials:
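Quantitative HTS of the Tox21 10K library: p53RE-bla cells, rat liver microsomes plus NADPH at 0.5 mg/mL final each, 16 h at 37 C, beta-lactamase fluorescence detection.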

Assay [7] is described as follows: p53 small molecule agonists, cell-based qHTS assay with human liver microsomes: qHTS cell viability counter screen (AID 1963579). Also: nearly all actives have a fitted effect of over 45% in size. Also: potency is read from the fitted curve at half-maximal effect. In outline:
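Viability of p53RE-bla cells is measured as CellTiter-Glo luminescence following a 16 h, 37 C incubation with compound, liver microsomes from human donors and NADPH.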

A short description of assay [8]: p53 small molecule agonists, cell-based qHTS assay with rat liver microsomes: qHTS cell viability counter screen (AID 1963580). Also: nearly all actives have a fitted effect of over 45% in size. Also: potency is read from the fitted curve at half-maximal effect. The essentials: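 Cytotoxicity counter screen: intracellular ATP measured by CellTiter-Glo luminescence in the same wells as the beta-lactamase reporter read, on HCT-116 p53RE-bla cells exposed 16 h at 37 C to compounds with rat liver microsomes and NADPH, each 0.5 mg/mL final.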

Assay [9] can be described thus: p53 small molecule agonists, cell-based qHTS assay: qHTS cell viability counter screen (AID 1963581). Also: nearly all actives have a fitted effect of over 45% in size. Also: potency is read from the fitted curve at half-maximal effect. The essentials: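 qHTS counter screen: 16 h compound exposure at 37 C of p53RE-bla HCT-116 cells (4,000 per well, seeded 5 h prior), cell viability by ATP luminescence.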
A short description of assay [10]: p53 small molecule agonists, cell-based qHTS assay (AID 1963582; active = well fitted activation curve with a large enough effect in the signal ratio in the repeat runs, not every such curve was filed as active; the % refers to the signal ratio; also: potency is read from the fitted curve at half-maximal effect). In outline: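 Measured: fluorescence from cleaved LiveBLAzer substrate. System: p53RE-bla cells, 16 h compound treatment at 37 C, 2 h substrate step at room temperature.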
Assay [11] deals with 5-hydroxytryptamine receptor 2A (Homo sapiens) (UniProt P28223). The assay is described as follows: 5-hydroxytryptamine receptor 2A (HTR2A) small molecule antagonists, cell-based qHTS assay (AID 1963586). Also: nearly all actives have a fitted effect of over 45% in size. Also: potency is read from the fitted curve at half-maximal effect. In outline:
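CHO cells stably expressing human HTR2A were plated for 18 h at 37 C, then loaded with calcium dye for 1 h. Compounds were preincubated 5 min at room temperature before DOI (4 nM solution) was added. Kinetic fluorescence was read for 3 min.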

Assay [12] has the same target. Nature of the assay: 5-hydroxytryptamine receptor 2A (HTR2A) small molecule agonists, cell-based qHTS assay (AID 1963587). Also: nearly all actives have a fitted effect of over 30% in size. Also: potency is read from the fitted curve at half-maximal effect. In outline:
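CHO cells stably expressing human HTR2A, plated 18 h, loaded with calcium dye 1 h at 37 C. Agonist mode: compounds added and intracellular calcium fluorescence recorded kinetically for 2 min at 1 sec intervals.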

Assay [13] addresses Muscarinic acetylcholine receptor M1 (Homo sapiens) (UniProt P11229). Nature of the assay: Cholinergic receptor muscarinic 1 (CHRM1) small molecule antagonists, cell-based qHTS assay (AID 1963588). Also: nearly all actives have a fitted effect of over 40% in size. The essentials:
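Compounds were tested at 15 concentrations in three independent runs. Dye-loaded CHRM1-CHO cells were exposed 5 min at room temperature before stimulation by acetylcholine added at 50nM. Intracellular calcium was read kinetically on FDSS for 3 min.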

For assay [14] the target is unchanged. Nature of the assay: Cholinergic receptor muscarinic 1 (CHRM1) small molecule agonists, cell-based qHTS assay (AID 1963589). Also: nearly all actives have a fitted effect of over 35% in size. The essentials:
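Kinetic fluorescence (1 s intervals) of calcium-sensitive dye in human M1 CHO cells after compound addition; cells pre-incubated 18 h at 37 C/5% CO2 and dye-loaded 1 h.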

Assay [15] has as its target D(2) dopamine receptor (Homo sapiens) (UniProt P14416). Nature of the assay: Dopamine D2 receptor (DRD2) small molecule antagonists, cell-based qHTS assay (AID 1963595; active = well fitted inhibition curve with a large enough effect in the signal ratio in the repeat runs, with a control signal flat; the % refers to the signal ratio; also: potency is read from the fitted curve at half-maximal effect). The essentials:
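Antagonist mode in DRD2-HEK293 cells: after compound addition with 0.1 mM Ro20-1724, cells received quinpirole (12 nM) and NKH477 (200 nM) for 30 min at room temperature; HTRF cAMP read after 1 h detection.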

Assay [16] is described as follows: cAMP Responsive Elements (CRE) small molecule agonists, cell-based qHTS assay (AID 1963590). The essentials: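 Test agents in DMSO were incubated 3 h at 37 C/5% CO2 with CRE-bla HEK 293T cells seeded 18 h earlier; LiveBLAzer B/G FRET substrate was added and read after 2 h at room temperature.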
Assay [17] can be described thus: cAMP Responsive Elements (CRE) small molecule antagonists, cell-based qHTS assay (AID 1963591; active = well fitted inhibition curve with a large enough effect in the signal ratio in the repeat runs, not every such curve was filed as active; the % refers to the signal ratio). The essentials: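 Reporter line CRE-bla HEK 293T in dialyzed-FBS DMEM; cells preincubated 18 h, treated 3 h with compound plus NKH477 (0.25 uM final); LiveBLAzer FRET, 2 h RT.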
Assay [18] deals with Beta-2 adrenergic receptor (Homo sapiens) (UniProt P07550). The assay is described as follows: Adrenergic beta2 receptor (ADRB2) small molecule agonists, cell-based qHTS assay (AID 1963593).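 Also: CHO cells stably overexpressing human ADRB2.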 The essentials:
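CHO cells stably over-expressing ADRB2 were plated overnight at 37C, then dosed with compounds plus a stimulation mix containing 100uM IBMX and 25uM Ro-20-1724 for 0.5hr at room temperature. cAMP was measured by HTRF competition, 1hr.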

Assay [19] concerns the target D(2) dopamine receptor (Homo sapiens) (UniProt P14416). Nature of the assay: Dopamine D2 receptor (DRD2) small molecule agonists, cell-based qHTS assay (AID 1963594). Also: nearly all actives have a fitted effect of over 35% in size. The essentials:
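HEK293 cells stably expressing human DRD2, pre-treated with PDE inhibitor Ro20-1724 (0.1 mM final) and compound 10 min at room temperature, then stimulated with NKH477 (200nM […]) for 30 min. cAMP read by HTRF (665/620 nm).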

The target of assay [20] is Beta-2 adrenergic receptor (Homo sapiens) (UniProt P07550). Nature of the assay: Adrenergic beta2 receptor (ADRB2) small molecule antagonists, cell-based qHTS assay (AID 1963592). Also: series mostly up to about 92 µM; nearly all actives have a fitted effect of over 50% in size. In outline: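 Assay format: CHO-ADRB2 cells, 18-20hr seeding at 37C/5% CO2, then compound plus 1nM isoproterenol agonist mix for 0.5hr RT. Homogeneous time-resolved fluorescence cAMP detection after 1hr, expressed as 665/615 nm ratio.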

“And” between values parts separate entries of the source, which are not always exact repeats. Equal values may be shown once. Results filed as inconclusive are left out. Where a structure was tested more than once in an assay, its records may differ in their call. The source made the active and inactive calls. Unless noted, calls follow the shape of the full dose curve.

Chain of Beta-2 adrenergic receptor (Homo sapiens) (P07550 whole entry, looked up): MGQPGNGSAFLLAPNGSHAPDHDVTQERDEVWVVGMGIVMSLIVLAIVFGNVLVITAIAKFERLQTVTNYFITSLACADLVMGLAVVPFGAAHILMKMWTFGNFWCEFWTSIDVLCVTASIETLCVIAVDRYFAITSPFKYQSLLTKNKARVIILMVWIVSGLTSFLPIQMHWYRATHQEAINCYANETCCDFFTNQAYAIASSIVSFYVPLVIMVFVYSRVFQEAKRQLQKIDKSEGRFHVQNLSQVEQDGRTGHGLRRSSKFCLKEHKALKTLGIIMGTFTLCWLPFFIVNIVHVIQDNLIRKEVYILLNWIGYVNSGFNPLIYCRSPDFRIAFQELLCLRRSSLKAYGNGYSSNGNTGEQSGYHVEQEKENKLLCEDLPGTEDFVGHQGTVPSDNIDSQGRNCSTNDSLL
Chain of Muscarinic acetylcholine receptor M1 (Homo sapiens) (P11229 whole entry, looked up): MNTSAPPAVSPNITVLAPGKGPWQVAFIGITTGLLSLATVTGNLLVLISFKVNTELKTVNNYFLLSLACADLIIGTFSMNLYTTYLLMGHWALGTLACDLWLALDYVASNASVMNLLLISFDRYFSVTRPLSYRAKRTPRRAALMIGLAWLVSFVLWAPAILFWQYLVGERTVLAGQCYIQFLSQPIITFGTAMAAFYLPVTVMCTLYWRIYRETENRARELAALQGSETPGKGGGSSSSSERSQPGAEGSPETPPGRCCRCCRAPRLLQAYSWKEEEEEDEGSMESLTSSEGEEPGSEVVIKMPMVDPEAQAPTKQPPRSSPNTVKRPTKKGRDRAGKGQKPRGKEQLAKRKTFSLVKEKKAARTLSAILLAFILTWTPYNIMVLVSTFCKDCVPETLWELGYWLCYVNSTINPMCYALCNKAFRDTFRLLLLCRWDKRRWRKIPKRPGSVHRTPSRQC
Chain of Gonadotropin-releasing hormone receptor (Homo sapiens) (P30968 whole entry, looked up): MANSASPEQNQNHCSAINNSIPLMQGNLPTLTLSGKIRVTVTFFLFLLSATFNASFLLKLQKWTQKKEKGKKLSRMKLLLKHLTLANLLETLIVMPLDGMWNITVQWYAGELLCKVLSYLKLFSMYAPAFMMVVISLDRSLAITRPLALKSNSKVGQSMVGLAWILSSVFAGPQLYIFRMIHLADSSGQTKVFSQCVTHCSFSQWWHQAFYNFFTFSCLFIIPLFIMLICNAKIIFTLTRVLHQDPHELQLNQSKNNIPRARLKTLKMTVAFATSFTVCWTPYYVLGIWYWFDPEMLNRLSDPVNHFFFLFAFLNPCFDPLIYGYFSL
Chain of D(2) dopamine receptor (Homo sapiens) (P14416 whole entry, looked up): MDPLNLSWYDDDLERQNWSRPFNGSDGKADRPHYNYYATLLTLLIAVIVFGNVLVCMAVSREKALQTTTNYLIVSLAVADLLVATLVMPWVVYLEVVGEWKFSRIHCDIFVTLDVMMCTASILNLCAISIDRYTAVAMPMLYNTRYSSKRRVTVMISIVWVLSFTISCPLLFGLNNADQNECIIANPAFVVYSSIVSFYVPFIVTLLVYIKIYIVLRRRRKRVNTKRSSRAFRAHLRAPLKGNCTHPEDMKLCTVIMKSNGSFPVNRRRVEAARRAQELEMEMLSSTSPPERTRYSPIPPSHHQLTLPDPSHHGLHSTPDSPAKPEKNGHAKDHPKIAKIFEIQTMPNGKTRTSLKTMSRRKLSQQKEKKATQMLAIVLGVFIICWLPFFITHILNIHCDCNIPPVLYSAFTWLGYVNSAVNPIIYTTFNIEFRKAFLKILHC
Chain of 5-hydroxytryptamine receptor 2A (Homo sapiens) (P28223 whole entry, looked up): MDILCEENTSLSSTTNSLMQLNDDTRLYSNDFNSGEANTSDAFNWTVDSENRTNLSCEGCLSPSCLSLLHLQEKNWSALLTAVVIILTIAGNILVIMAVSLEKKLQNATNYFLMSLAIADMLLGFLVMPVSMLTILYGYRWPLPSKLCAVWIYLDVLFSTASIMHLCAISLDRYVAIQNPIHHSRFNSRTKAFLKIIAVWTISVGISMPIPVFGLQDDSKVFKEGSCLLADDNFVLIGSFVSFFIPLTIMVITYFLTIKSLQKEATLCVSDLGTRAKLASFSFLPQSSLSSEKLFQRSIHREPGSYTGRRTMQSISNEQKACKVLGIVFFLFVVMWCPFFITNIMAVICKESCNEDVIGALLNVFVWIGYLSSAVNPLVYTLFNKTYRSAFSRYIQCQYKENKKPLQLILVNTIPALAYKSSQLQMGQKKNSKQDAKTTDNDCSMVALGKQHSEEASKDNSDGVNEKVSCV

Take `O=Nc1ccc(Nc2ccccc2)cc1`: the Potency in [1] was 27.4 µM (active); in [2], 9.74 µM (active) and 24.3 µM (active); in [7], “inactive and 36.3 µM (active)”; in assay [8], 40.8 µM (active); in [10] it was 43.4 µM (active); in assay [11] it was 844 nM (active) and 5.3 µM (active). Also, the figures for the Potency in assay [12] and in assay [15] were 0.391 µM (active) and 54.5 µM (active), respectively. The Potency entry in assay [3], in assay [4], in [5], in assay [6], in assay [9] and in assay [13] was “inactive” each time. The Potency result in assay [14] is “inactive”.

Turning to `Cc1ccc(C)cc1`, the Potency entry in assay [1], in assay [2], in assay [3], in [4], in [5] and in assay [6] was “inactive” throughout. For the same compound, the Potency entry in [7], in [8], in assay [9], in assay [10], in [11] and in assay [12] was “inactive” in each case. Moreover, the Potency result in assay [13], in assay [14], in [16], in [17], in [18] and in [19] was “inactive” throughout.

In the case of `CC1=CC(=O)c2ccccc2C1=O`, the Potency was 27.3 µM (active) and 26.6 µM (active) in [1]; 13.3 µM (active) in assay [2]; 40.8 µM (active) and inactive in assay [9]. The Potency entry in assay [3], in [4], in assay [5], in assay [6], in assay [7] and in [8] was “inactive” throughout. Moreover, the Potency entry in assay [10], in [11], in assay [12], in assay [13], in [14] and in assay [17] was “inactive” throughout. Moreover, the Potency result in assay [20], in [18], in assay [19] and in assay [15] was “inactive” throughout.

As to `C=C(C)C(=O)OCCOCCOCCOC(=O)C(=C)C`, the Potency entry in assay [1], in assay [2], in [3], in assay [4], in assay [5] and in [6] was “inactive” in each case. For the same compound, the Potency entry in assay [7], in [8], in assay [9], in assay [10], in [11] and in assay [12] was “inactive” throughout. Further, the Potency result in assay [13], in assay [14], in [20], in assay [19] and in [15] was “inactive” in each case.

With `CO[C@@]1(NC(=O)CSC[C@@H](N)C(=O)O)C(=O)N2C(C(=O)O)=C(CSc3nnnn3C)CS[C@@H]21`, the Potency entry in [1], in assay [2], in assay [3], in assay [4], in assay [5] and in [6] was “inactive” each time. The Potency result in [7], in [8], in assay [9], in assay [10], in [11] and in assay [12] was “inactive” each time. For the same compound, the Potency result in assay [13], in assay [14], in assay [16], in [17], in [20] and in [18] was “inactive” in each case. Moreover, the Potency result in assay [19] and in assay [15] was “inactive” in each case.

With `C1CCCNCCC1`, the Potency result in [1], in [2], in [3], in assay [4], in [5] and in assay [6] was “inactive” each time. In addition, the Potency entry in assay [7], in assay [8], in [9], in [10], in assay [11] and in [12] was “inactive” in each case. Besides, the Potency result in assay [13], in assay [14], in [16], in assay [17], in assay [20] and in [19] was “inactive” in each case. In addition, in assay [15], the Potency result was “inactive”.

For `CC(C)C(=O)c1ccccc1`, the Potency entry in assay [1], in assay [2], in assay [3], in assay [4], in [5] and in [6] was “inactive” throughout. Besides, the Potency entry in assay [7], in [8], in assay [9], in assay [10], in assay [11] and in [12] was “inactive” each time. In addition, the Potency entry in assay [13], in [14], in [16], in [17], in assay [20] and in assay [19] was “inactive” in each case. In assay [15], the Potency entry was “inactive”.
